In PMC7862700, “An all-to-all approach to the identification of sequence-specific readers for epigenetic DNA modifications on cytosine”:

Assays:
Assay in all cases: DAPPL (digital affinity profiling via proximity ligation, sequencing); 10 mM Tris-HCl pH 7.5, 50 mM NaCl, 1 mM DTT, 4% glycerol, room temperature, 30 min; GST-TFs on glutathione beads, 16-mer random dsDNA library, 0.1% formaldehyde crosslink after washing; high values mean tight binding
FEV = biological target: T1, FEV (Homo sapiens, UniProt Q99581 1-238); details: protein: recombinant; tags: N-terminal GST; dsDNA, one strand shown
T1 sequence: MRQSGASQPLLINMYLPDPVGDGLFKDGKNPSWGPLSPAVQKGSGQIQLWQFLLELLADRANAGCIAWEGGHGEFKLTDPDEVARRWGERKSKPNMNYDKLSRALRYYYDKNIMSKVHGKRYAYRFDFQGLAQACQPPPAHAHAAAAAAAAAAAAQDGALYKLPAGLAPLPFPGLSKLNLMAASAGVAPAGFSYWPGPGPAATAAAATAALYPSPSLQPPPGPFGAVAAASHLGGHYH
How it was run: (§1)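 Binding signal is given per hexamer as its read frequency for a factor divided by its frequency in the tag-only sample. GST-fused human transcription factors were expressed in yeast, captured on glutathione beads, barcoded with DNA and pooled with that sample, then incubated with 200 nmole of a 16-mer random double-stranded DNA library in Tris/NaCl/DTT/glycerol buffer for 30 min at room temperature. The pools were then washed, crosslinked, proximity-ligated, amplified by PCR and sequenced on an Illumina NextSeq500.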

ETV5 = ETV5 (Homo sapiens, UniProt P41161 1-510); details: protein: recombinant; tags: N-terminal GST; dsDNA, one strand shown
Sequence of ETV5 (P41161 whole entry): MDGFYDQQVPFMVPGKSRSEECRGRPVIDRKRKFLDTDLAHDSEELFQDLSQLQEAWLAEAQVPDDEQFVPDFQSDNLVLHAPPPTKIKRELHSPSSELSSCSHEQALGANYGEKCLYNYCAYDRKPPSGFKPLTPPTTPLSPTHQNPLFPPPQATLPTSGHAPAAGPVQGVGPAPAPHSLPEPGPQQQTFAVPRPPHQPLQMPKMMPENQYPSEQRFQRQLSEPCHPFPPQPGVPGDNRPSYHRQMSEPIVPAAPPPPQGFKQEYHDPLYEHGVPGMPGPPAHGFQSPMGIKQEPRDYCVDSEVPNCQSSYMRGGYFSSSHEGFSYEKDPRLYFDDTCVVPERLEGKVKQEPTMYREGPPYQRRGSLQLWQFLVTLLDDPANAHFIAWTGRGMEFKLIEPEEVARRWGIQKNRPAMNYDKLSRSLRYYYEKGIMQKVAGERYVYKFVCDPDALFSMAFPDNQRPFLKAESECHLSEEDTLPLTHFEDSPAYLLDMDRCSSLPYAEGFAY
How it was run: as §1

HSF1 = HSF1 (Homo sapiens, UniProt Q00613 1-529); details: protein: recombinant; tags: N-terminal GST; chain copies: 3; dsDNA, one strand shown
Sequence of HSF1 (Q00613 whole entry): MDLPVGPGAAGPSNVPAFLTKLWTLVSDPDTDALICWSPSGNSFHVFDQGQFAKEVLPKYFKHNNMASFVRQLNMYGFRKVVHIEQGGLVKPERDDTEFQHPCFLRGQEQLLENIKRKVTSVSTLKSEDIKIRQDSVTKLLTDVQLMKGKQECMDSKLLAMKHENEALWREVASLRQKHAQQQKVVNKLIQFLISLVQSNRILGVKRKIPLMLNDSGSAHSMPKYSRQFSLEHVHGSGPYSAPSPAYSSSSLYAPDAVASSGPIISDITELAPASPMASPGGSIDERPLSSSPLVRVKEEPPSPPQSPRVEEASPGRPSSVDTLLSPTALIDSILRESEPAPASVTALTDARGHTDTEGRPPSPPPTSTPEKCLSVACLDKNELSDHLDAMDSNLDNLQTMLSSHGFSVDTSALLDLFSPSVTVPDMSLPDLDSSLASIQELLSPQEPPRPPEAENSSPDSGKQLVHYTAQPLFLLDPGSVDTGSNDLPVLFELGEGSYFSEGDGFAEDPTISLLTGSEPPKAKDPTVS
How it was run: as §1

SPIC = biological target: T2, SPIC (Homo sapiens, UniProt Q8N5J4 1-248); details: protein: recombinant; tags: N-terminal GST; dsDNA, one strand shown
T2 sequence: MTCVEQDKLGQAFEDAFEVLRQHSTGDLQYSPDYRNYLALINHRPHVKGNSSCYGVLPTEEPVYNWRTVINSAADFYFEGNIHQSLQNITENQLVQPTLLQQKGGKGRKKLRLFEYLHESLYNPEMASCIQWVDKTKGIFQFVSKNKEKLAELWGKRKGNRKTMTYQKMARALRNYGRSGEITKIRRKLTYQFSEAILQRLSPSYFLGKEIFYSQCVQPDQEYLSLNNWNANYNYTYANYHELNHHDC
How it was run: as §1

ELF4 = ELF4 (Homo sapiens, UniProt Q99607 1-663); details: protein: recombinant; tags: N-terminal GST; dsDNA, one strand shown
Sequence of ELF4 (Q99607 whole entry): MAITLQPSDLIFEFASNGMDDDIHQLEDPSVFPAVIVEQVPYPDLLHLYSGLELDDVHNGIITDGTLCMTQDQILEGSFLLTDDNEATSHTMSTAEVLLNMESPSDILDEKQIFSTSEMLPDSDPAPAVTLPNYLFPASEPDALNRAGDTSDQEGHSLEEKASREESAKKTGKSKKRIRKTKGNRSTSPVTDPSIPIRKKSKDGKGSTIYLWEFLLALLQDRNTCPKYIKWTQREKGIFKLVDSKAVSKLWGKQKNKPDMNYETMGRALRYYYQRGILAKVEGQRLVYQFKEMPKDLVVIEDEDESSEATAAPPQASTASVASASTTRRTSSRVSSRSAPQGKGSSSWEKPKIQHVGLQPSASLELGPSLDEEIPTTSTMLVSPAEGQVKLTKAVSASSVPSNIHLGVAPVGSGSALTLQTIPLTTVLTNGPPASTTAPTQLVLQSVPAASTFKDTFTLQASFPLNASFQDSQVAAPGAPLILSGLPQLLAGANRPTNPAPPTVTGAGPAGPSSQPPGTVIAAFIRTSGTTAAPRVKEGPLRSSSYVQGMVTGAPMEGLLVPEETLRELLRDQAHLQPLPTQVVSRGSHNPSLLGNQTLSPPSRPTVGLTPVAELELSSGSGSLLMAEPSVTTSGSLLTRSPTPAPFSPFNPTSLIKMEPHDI
How it was run: as §1

ELK4 = biological target: T3, ELK4 (Homo sapiens, UniProt P28324-2 1-405); details: protein: recombinant; tags: N-terminal GST; dsDNA, one strand shown
T3 sequence: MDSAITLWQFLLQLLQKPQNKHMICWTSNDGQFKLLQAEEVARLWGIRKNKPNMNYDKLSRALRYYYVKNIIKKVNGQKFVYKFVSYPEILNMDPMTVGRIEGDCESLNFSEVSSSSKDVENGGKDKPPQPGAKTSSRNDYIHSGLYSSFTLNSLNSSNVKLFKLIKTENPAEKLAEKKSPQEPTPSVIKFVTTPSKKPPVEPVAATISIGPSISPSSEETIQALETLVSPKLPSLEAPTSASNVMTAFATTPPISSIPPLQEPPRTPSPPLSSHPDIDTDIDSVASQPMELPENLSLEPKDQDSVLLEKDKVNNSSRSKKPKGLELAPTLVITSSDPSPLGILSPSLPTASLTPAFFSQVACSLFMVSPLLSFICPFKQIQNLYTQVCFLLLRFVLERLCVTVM
How it was run: as §1

ETV2 = biological target: T4, ETV2 (Homo sapiens, UniProt O00321 1-342); details: protein: recombinant; tags: N-terminal GST; dsDNA, one strand shown
T4 sequence: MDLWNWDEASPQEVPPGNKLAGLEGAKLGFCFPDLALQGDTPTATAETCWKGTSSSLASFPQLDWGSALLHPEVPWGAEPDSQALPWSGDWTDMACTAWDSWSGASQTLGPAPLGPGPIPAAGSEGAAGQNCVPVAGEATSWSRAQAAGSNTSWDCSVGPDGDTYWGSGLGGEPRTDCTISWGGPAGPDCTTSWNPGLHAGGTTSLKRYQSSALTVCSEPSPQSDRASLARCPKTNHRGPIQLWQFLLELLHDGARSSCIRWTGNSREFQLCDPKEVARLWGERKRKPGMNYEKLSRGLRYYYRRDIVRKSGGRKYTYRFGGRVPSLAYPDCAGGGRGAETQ
How it was run: as §1

ELF3 = biological target: T5, ELF3 (Homo sapiens, UniProt P78545 1-371); details: protein: recombinant; tags: N-terminal GST; dsDNA, one strand shown
T5 sequence: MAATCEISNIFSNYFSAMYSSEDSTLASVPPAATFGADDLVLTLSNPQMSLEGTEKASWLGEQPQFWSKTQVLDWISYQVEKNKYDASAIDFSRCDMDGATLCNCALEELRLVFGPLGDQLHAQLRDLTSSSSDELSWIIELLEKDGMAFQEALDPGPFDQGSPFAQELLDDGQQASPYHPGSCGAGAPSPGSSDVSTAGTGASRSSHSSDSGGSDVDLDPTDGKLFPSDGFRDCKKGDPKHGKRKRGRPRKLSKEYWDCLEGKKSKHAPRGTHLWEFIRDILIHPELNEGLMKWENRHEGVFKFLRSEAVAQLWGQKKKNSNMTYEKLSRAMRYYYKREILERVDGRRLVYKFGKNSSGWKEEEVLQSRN
How it was run: as §1

CRX = CRX (Homo sapiens, UniProt O43186 1-299); details: protein: recombinant; tags: N-terminal GST; dsDNA, one strand shown
Sequence of CRX (O43186 whole entry): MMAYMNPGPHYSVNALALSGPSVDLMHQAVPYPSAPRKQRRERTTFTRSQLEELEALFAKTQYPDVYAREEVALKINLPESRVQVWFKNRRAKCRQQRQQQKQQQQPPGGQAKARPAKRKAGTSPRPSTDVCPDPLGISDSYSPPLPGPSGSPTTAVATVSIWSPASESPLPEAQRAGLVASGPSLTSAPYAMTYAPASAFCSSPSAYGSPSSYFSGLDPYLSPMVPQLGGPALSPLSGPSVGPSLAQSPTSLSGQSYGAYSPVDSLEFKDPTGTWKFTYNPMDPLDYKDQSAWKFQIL
How it was run: as §1

ETV1 = ETV1 (Homo sapiens, UniProt P50549 1-477); details: protein: recombinant; tags: N-terminal GST; dsDNA, one strand shown
Sequence of ETV1 (P50549 whole entry): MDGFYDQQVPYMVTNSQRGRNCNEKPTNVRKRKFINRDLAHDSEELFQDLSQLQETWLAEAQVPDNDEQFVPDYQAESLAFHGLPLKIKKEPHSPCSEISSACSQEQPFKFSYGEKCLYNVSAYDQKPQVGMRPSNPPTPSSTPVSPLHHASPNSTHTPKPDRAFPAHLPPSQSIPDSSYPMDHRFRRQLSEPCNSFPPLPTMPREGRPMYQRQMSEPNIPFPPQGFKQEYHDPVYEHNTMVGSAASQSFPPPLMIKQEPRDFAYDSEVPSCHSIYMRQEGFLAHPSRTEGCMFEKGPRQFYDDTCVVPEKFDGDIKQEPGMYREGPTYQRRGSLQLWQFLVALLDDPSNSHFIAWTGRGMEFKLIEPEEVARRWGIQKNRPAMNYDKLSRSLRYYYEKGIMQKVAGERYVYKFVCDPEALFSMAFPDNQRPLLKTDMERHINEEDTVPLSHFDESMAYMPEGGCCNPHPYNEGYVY
How it was run: as §1

ERF = biological target: T6, ERF (Homo sapiens, UniProt P50548 1-548); details: protein: recombinant; tags: N-terminal GST; dsDNA, one strand shown
T6 sequence: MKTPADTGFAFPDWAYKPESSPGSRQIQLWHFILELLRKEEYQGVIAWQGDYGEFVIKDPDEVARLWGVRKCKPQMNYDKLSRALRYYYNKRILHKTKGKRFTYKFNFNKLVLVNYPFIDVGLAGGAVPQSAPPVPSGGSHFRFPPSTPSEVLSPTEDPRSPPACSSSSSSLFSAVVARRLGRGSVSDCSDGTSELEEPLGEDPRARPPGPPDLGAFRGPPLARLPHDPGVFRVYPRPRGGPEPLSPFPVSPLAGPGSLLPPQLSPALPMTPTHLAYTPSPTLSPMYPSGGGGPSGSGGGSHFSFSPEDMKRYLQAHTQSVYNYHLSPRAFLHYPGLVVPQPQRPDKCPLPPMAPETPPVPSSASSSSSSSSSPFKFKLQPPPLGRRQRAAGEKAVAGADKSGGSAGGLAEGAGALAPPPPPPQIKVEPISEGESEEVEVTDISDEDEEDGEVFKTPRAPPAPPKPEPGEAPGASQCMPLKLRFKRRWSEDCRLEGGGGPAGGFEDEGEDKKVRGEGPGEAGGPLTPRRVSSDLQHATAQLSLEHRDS
How it was run: as §1

ETV3L = biological target: T7, ETV3L (Homo sapiens, UniProt Q6ZN32 1-361); details: protein: recombinant; tags: N-terminal GST; dsDNA, one strand shown
T7 sequence: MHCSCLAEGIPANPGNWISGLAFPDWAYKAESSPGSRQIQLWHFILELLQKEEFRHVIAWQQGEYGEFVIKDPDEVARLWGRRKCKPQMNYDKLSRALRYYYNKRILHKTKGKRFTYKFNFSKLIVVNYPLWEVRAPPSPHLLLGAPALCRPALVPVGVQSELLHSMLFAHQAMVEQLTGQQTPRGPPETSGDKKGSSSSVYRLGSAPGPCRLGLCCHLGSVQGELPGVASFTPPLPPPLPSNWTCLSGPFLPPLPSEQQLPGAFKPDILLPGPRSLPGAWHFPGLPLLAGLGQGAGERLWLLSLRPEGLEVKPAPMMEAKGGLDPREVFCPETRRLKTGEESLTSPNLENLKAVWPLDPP
How it was run: as §1

ETS2 = biological target: T8, ETS2 (Homo sapiens, UniProt P15036 1-469); details: protein: recombinant; tags: N-terminal GST; dsDNA, one strand shown
T8 sequence: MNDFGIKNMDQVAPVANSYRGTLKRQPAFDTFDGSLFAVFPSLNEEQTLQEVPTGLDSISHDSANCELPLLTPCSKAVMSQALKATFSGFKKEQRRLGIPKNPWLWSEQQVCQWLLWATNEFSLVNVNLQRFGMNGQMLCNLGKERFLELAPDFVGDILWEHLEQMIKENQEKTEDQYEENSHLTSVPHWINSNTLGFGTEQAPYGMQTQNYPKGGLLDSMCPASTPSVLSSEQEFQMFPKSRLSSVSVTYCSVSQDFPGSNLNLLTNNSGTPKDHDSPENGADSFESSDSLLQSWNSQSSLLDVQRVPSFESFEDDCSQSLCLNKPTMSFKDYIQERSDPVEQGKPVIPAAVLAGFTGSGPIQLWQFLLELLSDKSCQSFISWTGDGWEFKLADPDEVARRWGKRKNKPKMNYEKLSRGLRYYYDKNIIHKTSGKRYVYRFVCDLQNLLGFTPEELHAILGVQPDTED
How it was run: as §1

SPDEF = biological target: T9, SPDEF (Homo sapiens, UniProt O95238 1-335); details: protein: recombinant; tags: N-terminal GST; dsDNA, one strand shown
T9 sequence: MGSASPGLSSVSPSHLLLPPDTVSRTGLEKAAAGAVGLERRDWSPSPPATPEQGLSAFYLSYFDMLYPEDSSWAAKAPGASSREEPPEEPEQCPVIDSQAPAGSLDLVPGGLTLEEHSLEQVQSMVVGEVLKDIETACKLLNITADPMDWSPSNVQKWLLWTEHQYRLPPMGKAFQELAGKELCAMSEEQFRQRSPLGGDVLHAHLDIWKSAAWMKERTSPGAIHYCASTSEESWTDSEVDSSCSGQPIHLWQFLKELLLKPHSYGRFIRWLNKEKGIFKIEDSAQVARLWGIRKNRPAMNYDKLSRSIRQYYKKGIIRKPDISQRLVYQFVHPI
How it was run: as §1

ETV7 = biological target: T10, ETV7 (Homo sapiens, UniProt Q9Y603 1-341); details: protein: recombinant; tags: N-terminal GST; dsDNA, one strand shown
T10 sequence: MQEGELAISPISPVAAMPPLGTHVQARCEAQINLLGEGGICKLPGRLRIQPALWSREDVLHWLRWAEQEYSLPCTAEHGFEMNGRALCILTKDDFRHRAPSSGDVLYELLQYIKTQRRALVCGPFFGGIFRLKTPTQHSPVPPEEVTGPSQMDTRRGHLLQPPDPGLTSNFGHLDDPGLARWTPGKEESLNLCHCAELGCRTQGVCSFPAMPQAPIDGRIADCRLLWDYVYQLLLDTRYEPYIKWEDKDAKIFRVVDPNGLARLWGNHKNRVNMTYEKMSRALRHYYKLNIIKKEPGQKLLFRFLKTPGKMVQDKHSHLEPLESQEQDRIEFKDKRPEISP
How it was run: as §1

ELF5 = biological target: T11, ELF5 (Homo sapiens, UniProt Q9UKW6-2 1-255); details: protein: recombinant; tags: N-terminal GST; dsDNA, one strand shown
T11 sequence: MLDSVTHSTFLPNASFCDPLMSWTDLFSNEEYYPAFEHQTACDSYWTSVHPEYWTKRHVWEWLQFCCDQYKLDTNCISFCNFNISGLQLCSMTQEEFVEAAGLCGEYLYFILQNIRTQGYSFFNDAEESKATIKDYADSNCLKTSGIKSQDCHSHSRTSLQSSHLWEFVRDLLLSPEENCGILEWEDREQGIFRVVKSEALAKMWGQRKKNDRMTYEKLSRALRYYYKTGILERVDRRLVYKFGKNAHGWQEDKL
How it was run: as §1

ETV3 = biological target: T12, ETV3 (Homo sapiens, UniProt P41162-2 1-143); details: protein: recombinant; tags: N-terminal GST; dsDNA, one strand shown
T12 sequence: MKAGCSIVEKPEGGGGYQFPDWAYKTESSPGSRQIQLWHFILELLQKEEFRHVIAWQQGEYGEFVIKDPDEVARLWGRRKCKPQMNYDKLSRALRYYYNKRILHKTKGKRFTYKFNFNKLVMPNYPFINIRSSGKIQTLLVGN
How it was run: as §1

ETV6 = ETV6 (Homo sapiens, UniProt P41212 1-452); details: protein: recombinant; tags: N-terminal GST; dsDNA, one strand shown
Sequence of ETV6 (P41212 whole entry): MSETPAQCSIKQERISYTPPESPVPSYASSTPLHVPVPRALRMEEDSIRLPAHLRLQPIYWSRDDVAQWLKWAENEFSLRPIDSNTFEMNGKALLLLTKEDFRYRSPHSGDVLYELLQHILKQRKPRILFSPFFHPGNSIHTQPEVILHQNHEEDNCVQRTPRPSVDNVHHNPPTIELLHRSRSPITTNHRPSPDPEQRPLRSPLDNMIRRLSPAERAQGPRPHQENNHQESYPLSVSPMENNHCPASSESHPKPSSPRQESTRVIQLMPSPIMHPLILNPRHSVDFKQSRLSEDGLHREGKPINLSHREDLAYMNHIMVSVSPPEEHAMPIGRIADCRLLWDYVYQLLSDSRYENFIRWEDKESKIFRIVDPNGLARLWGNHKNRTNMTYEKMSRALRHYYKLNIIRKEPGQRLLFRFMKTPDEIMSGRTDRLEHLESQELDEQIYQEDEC
How it was run: as §1

CCGCTC
binding signal (FEV): 1.61 fold enrichment (6-mer frequency, TF over GST control)
binding signal (ETV5): 1.46 fold enrichment (6-mer frequency, TF over GST control)
binding signal (HSF1): 1.24 fold enrichment (6-mer frequency, TF over GST control)
binding signal (SPIC): 1.53 fold enrichment (6-mer frequency, TF over GST control)
binding signal (ELF4): 1.6 fold enrichment (6-mer frequency, TF over GST control)
binding signal (ELK4): 1.65 fold enrichment (6-mer frequency, TF over GST control)
binding signal (ETV2): 1.52 fold enrichment (6-mer frequency, TF over GST control)
binding signal (ELF3): 1.54 fold enrichment (6-mer frequency, TF over GST control)
binding signal (CRX): 1.21 fold enrichment (6-mer frequency, TF over GST control)
binding signal (ETV1): 1.45 fold enrichment (6-mer frequency, TF over GST control)
binding signal (ERF): 1.66 fold enrichment (6-mer frequency, TF over GST control)
binding signal (ETV3L): 1.74 fold enrichment (6-mer frequency, TF over GST control)
binding signal (ETS2): 1.54 fold enrichment (6-mer frequency, TF over GST control)
binding signal (SPDEF): 1.44 fold enrichment (6-mer frequency, TF over GST control)
binding signal (ETV7): 1.42 fold enrichment (6-mer frequency, TF over GST control)
binding signal (ELF5): 1.53 fold enrichment (6-mer frequency, TF over GST control)
binding signal (ETV3): 1.46 fold enrichment (6-mer frequency, TF over GST control)
binding signal (ETV6): 1.32 fold enrichment (6-mer frequency, TF over GST control)
